Results as given in PubChem BioAssay (NCATS).
Records with an inconclusive call do not appear. Activity calls are given as the source filed them. Calls follow the shape of the dose curve; as a rule, active = well fitted curve in the direction sought with a large enough effect; inconclusive = small, poorly fitted or top-dose-only effect, or another doubt; inactive = no such curve, though single readings can be large; an effect the other way counts as inactive or inconclusive.

Assays:
[1] = SDT Cancer Cell Toxicity qHTS against the NCATS CANVASS Library (AID 1347365); settings: SDT dog glioma viability, ATP luminescence, 72 h; series mostly up to 46.1 µM;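 also: SDT canine glioma cells 500 per well in 1536 well plates; nearly all actives have a fitted effect of over 60% in size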
In short: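 SDT dog glioma cells (500/well) exposed to an 11-point compound series for 72 hr at 37C, 5% CO2. Cytotoxicity read as ATP content by CellTiterGlo luminescence; bortezomib titration as control.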

[2] = KB-3-1 Cancer Cell Toxicity qHTS against the NCATS CANVASS Library (AID 1347366); settings: KB-3-1 viability, CellTiter-Glo luminescence, 72 h; series mostly up to 46.1 µM; also: nearly all actives have a fitted effect of over 75% in size
In short: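 500 KB-3-1 cells/well; compounds pin-transferred, 11-pnt series; 72 hr, 37C/5% CO2; CellTiter-Glo, 10 min RT; luminescence read-out.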

[3] = qHTS for ATAD5 Agonist screened against the NCATS CANVASS Library (AID 1347367); settings: HEK293T ATAD5-luciferase reporter, luminescence, 16 h; series mostly up to 46.1 µM
In short: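 Luminescence read-out: ATAD5-driven luciferase in stably transfected HEK 293T cells, which rises post-transcriptionally with DNA damage. Cells were exposed 16hr at 37C to test compound; a CellTiter-Fluor fluorescence read (1hr) measured viability first.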

[4] = G06 Cancer Cell Toxicity qHTS against the NCATS CANVASS Library (AID 1347368); settings: G06 dog glioma cells, viability ATP luminescence, 72 h; series mostly up to 46.1 µM; also: nearly all actives have a fitted effect of over 60% in size
In short: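 G06 dog glioma cells, 500 per well, exposed 72 hr at 37C, 5% CO2 to compounds in an 11-point series. Cytotoxicity read as ATP content by CellTiterGlo luminescence.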

[5] = MCF7 Cancer Cell Toxicity qHTS against the NCATS CANVASS Library (AID 1347369); settings: MCF7 viability, ATP luminescence (CellTiter-Glo), 72 h; series mostly up to 46 µM
In short: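 Luminescent ATP signal (CellTiterGlo) served as the cytotoxicity read-out after MCF7 breast cancer cells had been incubated 72 hr at 37C with natural products in an 11-point titration.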

[6] = qHTS for ATAD5 Antagonist screened against the NCATS CANVASS Library (AID 1347370); settings: HEK293T-ATAD5-luc, 5-FUrd stimulated, luminescence, 16 h; series mostly up to 46.1 µM;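 also: HEK293T cells carrying an ATAD5 luciferase reporter co-treated with 10 µM 5-fluorouridine; nearly all actives have a fitted effect of over 65% in size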
In short: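 HEK293T cells with stably integrated ATAD5-luciferase reporter, 2000/well, 5 h attachment; compounds plus 10 µM 5-fluorouridine, 16 h at 37 °C. Luciferase luminescence read, with CellTiter-Fluor viability read first.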

[7] = J3T Cancer Cell Toxicity qHTS against the NCATS CANVASS Library (AID 1347371); settings: J3T dog glioma viability, ATP luminescence, 72 h; series mostly up to 46.1 µM;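 also: J3T is a canine glioma cancer cell line seeded at 500 cells per well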
Excerpt: Natural products and their derivatives continue to be wellsprings of nascent therapeutic potential. However, many laboratories have limited resources for biological evaluation, leaving their previously isolated or synthesized compounds largely or completely untested. To address this issue, the Canvass library of natural products was assembled (https://tripod.nih.gov/canvass), in collaboration with academic and industry researchers, for quantitative high-throughput screening (qHTS) across a diverse set of cell-based and biochemical assays. […] The library was formatted into 1536-well plates and evaluated in 50 qHTS (in an 11-pnt concentration series) bioassays with broad scope of disease-relevant mechanisms. The resulting data set from 50 different assays was then systematically analyzed to identify overall trends and specific natural products with interesting biological activities. […] This assay uses ATP (luminescence) content to measure the cytotoxiciy of compounds on J3T dog glioma cancer cell line. […]
Cancer Cell Toxicity qHTS protocol: for cell lines G06, J3T, and SDT. […] Luminescence signal was acquired via the ViewLux plate reader (PerkinElmer) using a clear emission filter, 2 sec exposure, and 1x binning settings.

[8] = molecular target: Nuclear receptor subfamily 1 group I member 3 (Homo sapiens) (UniProt Q14994); assay: qHTS for Constitutive Androstane Receptor (CAR) Antagonist screened against the NCATS CANVASS Library (AID 1347372); settings: HepG2-hCAR-CYP2B6 luciferase, CITCO-stimulated antagonist mode; series mostly up to 46.1 µM;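 also: cells stimulated with 50 nM CITCO agonist so inhibition reflects antagonism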
In short: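 HepG2-CYP2B6-hCAR double-stable cells plated, 4hr attach; cpd pin-transferred; CITCO 50 nM final; 24hr 37C/5% CO2; CellTiter-Fluor 1hr (fluorescence), then ONE-Glo luminescence.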

[9] = molecular target: Nuclear receptor subfamily 1 group I member 3 (Homo sapiens) (UniProt Q14994); assay: qHTS for Constitutive Androstane Receptor (CAR) Agonist screened against the NCATS CANVASS Library (AID 1347373); settings: HepG2-hCAR-CYP2B6 luciferase reporter, ONE-Glo luminescence; series mostly up to 46.1 µM;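 also: every well also contained 1.5 µM PK11195 alongside the test compound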
In short: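 HepG2 cells stably carrying hCAR and a CYP2B6-2.2kb luciferase reporter, treated 24hr at 37C with compounds plus 1.5uM PK11195; activation by ONE-Glo luminescence, viability by CellTiter-Fluor.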

[10] = qHTS for Hypoxia signaling pathway (HIF-1) antagonists against the NCATS CANVASS Library (AID 1347374); settings: HRE-bla ME-180 cells, HIF-1 beta-lactamase reporter, CoCl2; series mostly up to 38.3 µM;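 also: HRE-bla ME-180 cells stimulated with cobalt chloride to stabilize HIF-1alpha; nearly all actives have a fitted effect of over 60% in size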
In short: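 HRE-bla ME-180 cells in medium with 0.5% dialyzed FBS received compounds (11-point series) plus CoCl2 (60 uM addition stock) for 17 hrs at 37C. Beta-lactamase activity read with CCF4 (405 nm ex, 460/530 nm em); CellTiter-Glo viability measured in same wells.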

Measured: outcome

Nuclear receptor subfamily 1 group I member 3 (Homo sapiens), sequence (Q14994 whole entry, looked up): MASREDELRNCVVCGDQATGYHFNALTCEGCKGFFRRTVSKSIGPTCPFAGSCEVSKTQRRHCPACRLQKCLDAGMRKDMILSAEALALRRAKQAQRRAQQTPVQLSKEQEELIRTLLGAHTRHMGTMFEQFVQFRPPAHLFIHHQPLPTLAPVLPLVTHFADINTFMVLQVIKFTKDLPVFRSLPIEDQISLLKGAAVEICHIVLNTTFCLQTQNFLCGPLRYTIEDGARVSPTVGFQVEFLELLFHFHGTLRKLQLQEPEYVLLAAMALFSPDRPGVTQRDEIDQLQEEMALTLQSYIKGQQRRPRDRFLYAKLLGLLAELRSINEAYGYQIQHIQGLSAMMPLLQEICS

NCCc1c[nH]c2ccc(O)cc12
inactive: [1] | [2] | [3] | [4] | [5] | [6] | [7] | [8] | [9] | [10]

NCCc1c[nH]c2ccccc12
inactive: [2] | [3] | [4] | [5] | [6] | [7] | [8] | [9] | [10]
